High-throughput results deposited in PubChem by National Center for Advancing Translational Sciences (NCATS).
KB-3-1 cytotox = kills parental KB-3-1 adenocarcinoma cells | KB-3-1 viability, CellTiter-Glo ATP luminescence, 72 h | Potency, µM (doses to about 46.1 µM), actives largely listed as cytotoxic | actives 1.4% (n = 400,000) | AID 1347075; further: on the % scale 0 is the no-effect control and ±100 the full control effect; nearly all actives have a fitted effect of over 60% in size
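Here the drug-naive KB-3-1 line serves as comparator for MDR sub-line selectivity; cells received compound titrations, 72 h at 37 °C, then CellTiter-Glo readout.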
SW480 rerep = DNA re-replication induction in SW480 cells; actives 1.8% (n = 340,000); Potency, µM (top dose mostly 46.1 µM), without a hit: at the highest dose re-replication activation, hits mostly activators; SW480 DNA re-replication, Hoechst DNA content imaging, 48 h; further: % of control where 0% means no effect; nearly all actives have a fitted effect of over 55% in size
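First, 250 cells per well were seeded. Next, compound or vehicle (23 nL) was pinned in, plates sat 48 hr at 37 C. Finally Hoechst was added for 40 min before fluorescence scanning.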
12-LOX inh = ALOX12 (human) lipoxygenase inhibition; actives 1.1% (n = 580,000); AID 1671190; purified 12hLO, xylenol orange hydroperoxide absorbance; Potency, µM (titrated, usually from 108 µM), for inactives: at the highest dose activity change, negative = inhibition, usual class: inhibitors; further: on the % scale 0 is the no-effect control and ±100 the full control effect
Target sequence (P18054 whole entry, looked up): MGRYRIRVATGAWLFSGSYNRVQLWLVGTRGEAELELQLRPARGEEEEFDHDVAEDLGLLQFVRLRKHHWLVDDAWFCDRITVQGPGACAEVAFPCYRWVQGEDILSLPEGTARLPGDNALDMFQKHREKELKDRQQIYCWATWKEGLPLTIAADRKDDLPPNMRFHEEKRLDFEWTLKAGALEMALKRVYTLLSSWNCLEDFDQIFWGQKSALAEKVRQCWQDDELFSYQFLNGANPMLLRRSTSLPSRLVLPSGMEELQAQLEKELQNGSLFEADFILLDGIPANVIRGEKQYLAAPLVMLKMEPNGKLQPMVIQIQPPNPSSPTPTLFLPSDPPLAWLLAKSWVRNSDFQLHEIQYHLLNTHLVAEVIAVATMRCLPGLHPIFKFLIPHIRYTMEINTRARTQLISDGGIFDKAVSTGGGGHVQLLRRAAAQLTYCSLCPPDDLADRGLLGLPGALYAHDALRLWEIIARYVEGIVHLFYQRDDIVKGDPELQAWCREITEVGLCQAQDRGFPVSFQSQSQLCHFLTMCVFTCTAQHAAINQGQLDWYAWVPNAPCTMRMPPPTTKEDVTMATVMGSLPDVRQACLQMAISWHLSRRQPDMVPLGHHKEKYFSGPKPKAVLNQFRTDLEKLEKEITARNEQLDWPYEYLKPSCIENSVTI
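Purified human 12hLO at 150 nM in 25 mM Hepes, 0.01% Triton X-100, pH 7.0, preincubated 15 min at room temperature with compound. Reaction started with 40 uM arachidonic acid, 30 min at room temperature. Hydroperoxide measured by Fe-xylenol orange, 573/405 nm absorbance ratio.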
PINK1 expr mod = changes PINK1 expression | AID 624263 | Potency, µM (highest dose often 76.6 µM), inactives show at the highest dose activation (PINK1 increase), actives largely listed as activators | PINK1 immunofluorescence, high-content cytometry, 24 h | actives 0.2% (n = 410,000); active means well fitted activation curve with a large enough effect; inconclusive means small, poorly fitted or top-dose-only effect; cell line not stated here; further: % of control where 0% means no effect; nearly all actives have a fitted effect of over 65% in size
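PINK1 protein, normally rapidly degraded, was detected by immunofluorescence after 24 hour compound treatment of a stable cell line. Titration data (5 concentrations) came from laser-scanning cytometry, with CCCP-treated wells as controls.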
MCF10A rerep = induces DNA re-replication in MCF 10a normal breast cells; MCF 10A DNA re-replication, Hoechst nuclear intensity, 48 h; Potency, µM (series often up to 46.1 µM), inactives show top-dose activity, positive = re-replication, actives largely listed as activators; actives 2.9% (n = 350,000); AID 624296; further: % of control where 0% means no effect; nearly all actives have a fitted effect of over 50% in size
KB-V1 MDR tox = kills drug-selected multidrug resistant KB-V1 cells; KB-V1 MDR cells viability, CellTiter-Glo, 72 h; Potency, µM (doses to about 46.1 µM), actives largely listed as cytotoxic; actives 3.4% (n = 400,000); AID 1347076; further: on the % scale 0 is the no-effect control and ±100 the full control effect; nearly all actives have a fitted effect of over 60% in size
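Readout: CellTiter-Glo luminescence, 10 min after addition. Cells: KB-V1 MDR subline, 72 h at 37 degrees C with compound. Analysis: corrected, normalized data fitted to concentration-effect curves.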
Numbers without * were called inactive; i = inactive; ? = inconclusive; nt = no result shown; ! = not active in a repeat; [ ] = remark or other dose. Hits are enriched below; roughly 5.8% of the tested compounds scored in any of these assays. Unless noted, the call rests on the fitted dose curve; in most records, active means well fitted curve in the direction sought with a large enough effect; inconclusive means small, poorly fitted or top-dose-only effect, or another doubt; inactive means no such curve, though single readings can be large; an effect the other way counts as inactive or inconclusive. Potency means the concentration at half of the fitted maximal effect.

SMILES	KB-3-1 cytotox	SW480 rerep	12-LOX inh	PINK1 expr mod	MCF10A rerep	KB-V1 MDR tox
N#Cc1c(N)nc(N)nc1Nc1ccc(Br)cc1	?	3%	-22%	-1%	4%	13µM*
O=C1CN(C(=O)CNc2ccccc2C(=O)Nc2ccc(F)cc2)c2ccccc2N1	nt	nt	-1%	nt	nt	nt
O=C(CNc1nc(Cl)nc2nc[nH]c12)NCCc1c[nH]c2ccc(F)cc12	nt	nt	3%	nt	nt	nt
c1cnc2c(SCc3ccc(-c4nnco4)cc3)cccc2c1	i	?	0%	1%	4%	15µM*
CCCCn1cnc2c1c(=O)[nH]c(=O)n2CCC	nt	nt	-24%	nt	nt	nt
CC(C)Nc1oc(Cc2cccc3ccccc23)nc1C#N	i	-5%	6%	6%	18%	16µM*
CC(C)(C(=O)N1CCc2[nH]nc(-c3ccc(F)c(F)c3)c2C1)n1cccc1	nt	nt	59%	nt	nt	nt
COc1ccc(C2NN=C(c3c[nH]c4ccccc34)C2O)cc1 (stereo unspecified)	i	?	-27%	3%	23%	i
COc1ccc(CCC(C)NCC2CCCCC2)cc1 (stereo unspecified)	?	?	-26%	-1%	?	21µM*
Cn1c(=O)c2c(ncn2CCC(=O)Nc2ccc(Cl)c(Cl)c2)n(C)c1=O	nt	nt	-6%	nt	nt	nt
CC(C)Cn1c(-c2csc3c2CCCC3)n[nH]c1=S	i	-8%	?	3%	9%	21µM*
N#Cc1ccccc1-c1ccc(CSc2nnnn2-c2cccc(F)c2)cc1	nt	nt	-23%	nt	nt	nt
Cc1cccc(OCCNc2cc(N3CCOCC3)ccc2[N+](=O)[O-])c1	i	-7%	21%	?	-6%	i
CCN1CCN(C(=O)Nc2cc(Cl)ccc2OC)CC1	i	-8%	-13%	2%	3.7µM*	i
O=C(Cc1cccs1)Nc1nnc(Cc2ccccc2)s1	i	-3%	45µM*	14%	15%	?
CCc1noc(CN2CCC3(CC2)CC(=O)N(CCCc2ccccc2)C3)n1	nt	nt	27%	nt	nt	nt
COc1cc(/C=C2/SC(=Nc3ccc(O)cc3)NC2=O)cc(OC)c1O	?	21µM*	-11%	5%	?	i
CSc1cccc(NC(=O)CNC(=O)c2ccc3c(c2)OCO3)c1	i	-5%	4%	0%	-2%	i
O=C(Cc1cccs1)Nc1nnc(CCc2ccccc2)s1	i	-1%	-7%	4%	0%	18µM*
CCCCN(Cc1cc2ccccc2[nH]c1=O)S(C)(=O)=O	i	10µM*	9%	5%	-1%	?
CCCOC(=O)C1=C(C)NC2=C(C(=O)CCC2)C1c1cccc(O)c1 (stereo unspecified)	nt	nt	29%	nt	nt	nt
CC(=O)N(C(C)=O)c1c(C#N)c(C)n(-c2ccccc2)c1C(=O)c1ccccc1	i	?	-9%	3%	6.5µM*	?
Cc1nc(Nc2nc(CCC(C)C)cc(=O)[nH]2)nc2ccccc12	nt	nt	-1%	nt	nt	nt
COc1ccc2c(c1)C(=O)C(=O)N2CC1COc2ccccc2O1 (stereo unspecified)	15µM*	?	-25%	3%	?	?
Cn1c(=O)c2c(nc(NCCO)n2CCCc2ccccc2)n(C)c1=O	i	12%	1%	-1%	1%	i
Cc1cc(C)c(NC(=O)CN(C)C(=O)C2CC(=O)N(Cc3ccccc3Cl)C2)c(C)c1 (stereo unspecified)	nt	nt	6%	nt	nt	nt
CC1CCN(c2ccc3c(c2)S(=O)(=O)c2cccc(C(=O)NCc4cccc(F)c4)c2C3=O)CC1	i	10%	-2%	-1%	?	i
